“And” between values parts separate entries of the source, which are not always exact repeats. Equal values may be shown once. Unmarked numbers belong to inactive results. Records with an inconclusive call do not appear. The source made the active and inactive calls. Unless noted, calls follow the shape of the dose curve; as a rule, active = well fitted curve in either direction with a large enough effect (not every such curve was filed as active); inconclusive = small, poorly fitted or top-dose-only effect, or another doubt; inactive = flat fitted curve, though single readings scatter.
Tests used:
[1] = molecular target: Lysosomal acid glucosylceramidase (Homo sapiens) (UniProt P04062); test: Glucocerebrosidase-p2 (AID 348; in the data active = potency below about 10 µM; also: potency is read from the fitted curve at half-maximal effect); settings: purified GBA, blue fluorogenic substrate, 40 min
Summary of the method: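 Compounds titrated from 0.6 nM upwards against 0.2 nM enzyme in pH 5.9 citric acid/KH2PO4, taurocholate, tween-20; blue fluorogenic substrate 80 uM, 40 min room temperature, stopped and read Ex 365/Em 440 for AC50.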

[2] = AP1 Signaling Pathway (AID 357); settings: ME-180 AP-1-bla reporter, EGF-induced, beta-lactamase ratio, 5 h; at 7.69 µM (top of the series) unless noted;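 also: ME-180 reporter cells stimulated with EGF at its EC50 level; % is scaled to controls: 0 for no effect and ±100 for the full control effect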
Summary of the method: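 AP-1-bla ME-180 cells, Opti-MEM + 0.5% dialyzed FBS, plated overnight 37 °C. Cpd titration + EC50 EGF, 5 h 37 °C. CCF4 2.5 h RT; ex 405, em 460/530 ratio → %activity, AC50.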

[3] = molecular target: Cytochrome P450 1A2 (Homo sapiens) (UniProt P05177); test: p450-cyp1a2 (AID 410; calls by dose curve; also: potency is read from the fitted curve at half-maximal effect;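 as to activity change, negative = inhibition: -100% = full effect of reference inhibitor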); settings: recombinant CYP1A2, luciferin-ME demethylation, luminescence; series mostly up to 11.4 µM
Summary of the method: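 Inhibition was calculated relative to 57 uM furafylline (full inhibition). The reaction used human CYP1A2 at 20nM with Luciferin-ME at its Km, 100uM, driven by an NADPH-regenerating system for 60 min at room temperature.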

[4] = Stat Signaling Pathway (AID 446); settings: ME-180 SIE beta-lactamase reporter, IL-6 stimulated, 5 h; at 7.69 µM (top of the series) unless noted;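 also: ME-180 cervical cancer cells given 40 pM IL-6 alongside compound; SIE-controlled beta-lactamase reporter measured as 460/530 nm FRET emission ratio; % is scaled to controls: 0 for no effect and ±100 for the full control effect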
Summary of the method: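 Reporter line: ME-180 cervical carcinoma, SIE-beta-lactamase. Treatment: compound with 40 pM IL-6, 5 hrs, 37 C, in low-serum OPTI-MEM with 10 mM HEPES pH 7.3. Detection: 460/530 nm fluorescence.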

[5] = molecular target: Glucocorticoid receptor (Homo sapiens) (UniProt P04150); test: GR-EFC Redistribution (AID 451; calls by dose curve; also: potency is read from the fitted curve at half-maximal effect); settings: CHO-K1 GR-EFC translocation, beta-gal luminescence, 2 h
Summary of the method: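 Translocation of GR-ED fusion to nuclear EA restores b-gal, read by luminescence after 1 h room-temperature detection. Engineered CHO-K1 biosensor cells, 1,000/well, exposed 2 h at 37 C to titrations up to 46 uM final.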

[6] = molecular target: Mitogen-activated protein kinase 10 (Mus musculus) (UniProt Q61831); test: JNK3 AlphaScreen Assay (AID 530); settings: JNK3 lysate, c-Jun phosphorylation; series mostly up to 57.1 µM;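 also: kinase came from lysate of stimulated human HepG2 cells; signal reports phosphorylation of biotinylated GST-cJun 1-79 at Ser73 with 10 µM ATP; % is scaled to controls: 0 for no effect and ±100 for the full control effect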
Summary of the method: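 Room-temperature AlphaScreen kinase assay; pre-activated HepG2 lysate as JNK3 source, biotin-GST-cJun(1-79) substrate, 10 uM ATP, compound 15 min preincubation.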

[7] = molecular target: 3',5'-cyclic-AMP phosphodiesterase 4B (Homo sapiens) (UniProt Q07343); test: qHTS Assay for Inhibitors of PDE-IV (AID 607; active = well fitted activation curve with a large enough effect in the main read-out, with a control signal flat, not every such curve was filed as active; also: % of control where 0% means no effect); settings: HEK293 ACTOne CNG channel cells, membrane potential fluorescence; series mostly up to 22.9 µM
Summary of the method: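 Cell-based read-out of cAMP via a modified cyclic nucleotide-gated channel and membrane potential dye (535/590 nm) in HEK293 cells expressing PDE4 endogenously. Compounds tested up to 22.9 uM final; 100 uM RO 20-1724 reference.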

[8] = NFAT Signaling Pathway (AID 444); settings: Jurkat NFAT-bla M1, carbachol, beta-lactamase ratio, 5 h; at 7.69 µM (top of the series) unless noted;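 also: carbachol stimulus at about its EC50 of 1 µM final; % is scaled to controls: 0 for no effect and ±100 for the full control effect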
Summary of the method: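 Read-out: CCF4 FRET ratio (460 nm/530 nm) after 1 h RT dye loading, used for %activity and AC50 from titration series. Cells: Jurkat NFAT-β-lactamase/M1 line, treated with compound plus 1 uM carbachol for 5 h, 37 °C.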

[9] = molecular target: Glucocorticoid receptor (Homo sapiens) (UniProt P04150); test: GR-GFP Redistribution (AID 450;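 active = compounds whose dose series gives a full or clear partial fitted curve of increased nuclear translocation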; also: potency is read from the fitted curve at half-maximal effect); settings: U2OS GR-GFP nuclear translocation, laser cytometry, 2 h
[10] = molecular target: Cytochrome P450 2D6 (Homo sapiens) (UniProt P10635); test: qHTS Assay for Inhibitors and Substrates of Cytochrome P450 2D6 (AID 891; active = well fitted curve in the direction sought with a large enough effect; an effect the other way counts as inactive or inconclusive; also: nearly all actives have a fitted effect of over 60% in size; also: potency is read from the fitted curve at half-maximal effect); settings: recombinant CYP2D6, luciferin-ME EGE luminescence; series mostly up to 11.4 µM
Summary of the method: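 Human CYP2D6 (5 nM) with 30 uM Luciferin-ME EGE (at Km) in 100 mM KPO4, compound preincubated 10 min, then NADPH regeneration system for 60 min at room temperature. Luciferin read by luminescence; normalized to 1.43 uM quinidine.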

[11] = molecular target: Cytochrome P450 2C19 (Homo sapiens) (UniProt P33261); test: qHTS Assay for Inhibitors and Substrates of Cytochrome P450 2C19 (AID 899; active = well fitted curve in the direction sought with a large enough effect; an effect the other way counts as inactive or inconclusive; also: nearly all actives have a fitted effect of over 60% in size; also: potency is read from the fitted curve at half-maximal effect); settings: recombinant CYP2C19, luciferin-H EGE luminescence; series mostly up to 11.4 µM
Summary of the method: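 Reactions contain 5nM enzyme, 10uM Luciferin-H EGE (KM) and 50mM KPO4; compound preincubates 10 min at 37C, NADPH regeneration starts turnover for 60 min. Luminescence after detection reagent gives activity.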

[12] = molecular target: Cytochrome P450 3A4 (Homo sapiens) (UniProt P08684); test: qHTS Assay for Activators of Cytochrome P450 3A4 (AID 885; active = well fitted curve in the direction sought with a large enough effect; an effect the other way counts as inactive or inconclusive; also: nearly all actives have a fitted effect of over 65% in size); settings: recombinant CYP3A4, Luciferin-PPXE luminescence, 60 min; series mostly up to 57.1 µM
Summary of the method: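 Signal was normalized against complete inhibition by 57 uM ketoconazole. The reaction used 20nM CYP3A4 with 25uM Luciferin-PPXE, 10-min compound preincubation and a 60-min NADPH-supported step at RT.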

[13] = molecular target: Cytochrome P450 2C9 (Homo sapiens) (UniProt P11712); test: qHTS Assay for Inhibitors and Substrates of Cytochrome P450 2C9 (AID 883; active = well fitted curve in the direction sought with a large enough effect; an effect the other way counts as inactive or inconclusive; also: potency is read from the fitted curve at half-maximal effect; nearly all actives have a fitted effect of over 60% in size); settings: recombinant CYP2C9, luciferin-H luminescence, 60 min; series mostly up to 57.1 µM
Summary of the method: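 Turnover of Luciferin-H (100uM, KM) by 10nM human CYP2C9 was measured over 60 min at 37C with NADPH regeneration; inhibitors and some substrates reduce luminescence. Data normalized to sulphaphenazole 57uM.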

[14] = qHTS Assay for Identification of Small Molecule Agonists for Hypoxia Response Element Signaling Pathway (AID 914; active = well fitted activation curve with a large enough effect in the signal ratio, with a control signal flat, not every such curve was filed as active; the % refers to the signal ratio; also: % of control where 0% means no effect); settings: ME-180 (cervical carcinoma) HRE-bla reporter, beta-lactamase ratio, CoCl2, 17 h; active compounds read high
Summary of the method: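 qHTS titration; ME-180 HRE-bla cells; EC50 CoCl2 co-treatment, 17 h at 37 degrees Celsius; CCF4 dye, ex 405nm, em 460nm and 530nm; %Activity from ratio; AC50.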

[15] = molecular target: Cytochrome P450 3A4 (Homo sapiens) (UniProt P08684); test: qHTS Assay for Inhibitors and Substrates of Cytochrome P450 3A4 (AID 884; active = well fitted curve in the direction sought with a large enough effect; an effect the other way counts as inactive or inconclusive; also: % is scaled to controls: 0 for no effect and ±100 for the full control effect; nearly all actives have a fitted effect of over 50% in size); settings: recombinant CYP3A4, Luciferin-PPXE luminescence; series mostly up to 57.1 µM
Summary of the method: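 20 nM human CYP3A4 with 25 uM Luciferin-PPXE (at KM) in 200 mM KPO4, preincubated 10 min with compound; NADPH regeneration started a 60 min RT reaction. Luciferin detected by luminescence, normalized to 57 uM ketoconazole as full inhibition.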

Sequence of 3',5'-cyclic-AMP phosphodiesterase 4B (Homo sapiens) (Q07343 whole entry, looked up): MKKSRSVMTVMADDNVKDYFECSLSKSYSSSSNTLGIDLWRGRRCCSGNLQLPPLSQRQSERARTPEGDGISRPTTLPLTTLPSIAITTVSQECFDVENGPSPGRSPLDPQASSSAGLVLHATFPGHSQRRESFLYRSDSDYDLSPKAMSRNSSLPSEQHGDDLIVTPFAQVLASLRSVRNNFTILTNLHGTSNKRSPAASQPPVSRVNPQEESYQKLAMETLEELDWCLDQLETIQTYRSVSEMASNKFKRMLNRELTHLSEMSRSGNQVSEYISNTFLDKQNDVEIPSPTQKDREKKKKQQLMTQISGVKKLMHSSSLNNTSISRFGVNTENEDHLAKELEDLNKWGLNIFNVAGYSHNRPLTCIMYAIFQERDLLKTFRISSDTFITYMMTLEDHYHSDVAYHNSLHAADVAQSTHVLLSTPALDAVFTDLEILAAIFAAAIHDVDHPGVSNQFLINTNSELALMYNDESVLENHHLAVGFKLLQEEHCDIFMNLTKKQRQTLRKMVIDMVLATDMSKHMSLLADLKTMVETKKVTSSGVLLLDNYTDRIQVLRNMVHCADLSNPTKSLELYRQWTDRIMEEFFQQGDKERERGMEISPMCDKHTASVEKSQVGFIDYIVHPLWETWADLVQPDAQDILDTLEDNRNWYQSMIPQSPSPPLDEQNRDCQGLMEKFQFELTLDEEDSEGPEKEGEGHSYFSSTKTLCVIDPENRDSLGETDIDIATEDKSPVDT
Sequence of Cytochrome P450 1A2 (Homo sapiens) (P05177 whole entry, looked up): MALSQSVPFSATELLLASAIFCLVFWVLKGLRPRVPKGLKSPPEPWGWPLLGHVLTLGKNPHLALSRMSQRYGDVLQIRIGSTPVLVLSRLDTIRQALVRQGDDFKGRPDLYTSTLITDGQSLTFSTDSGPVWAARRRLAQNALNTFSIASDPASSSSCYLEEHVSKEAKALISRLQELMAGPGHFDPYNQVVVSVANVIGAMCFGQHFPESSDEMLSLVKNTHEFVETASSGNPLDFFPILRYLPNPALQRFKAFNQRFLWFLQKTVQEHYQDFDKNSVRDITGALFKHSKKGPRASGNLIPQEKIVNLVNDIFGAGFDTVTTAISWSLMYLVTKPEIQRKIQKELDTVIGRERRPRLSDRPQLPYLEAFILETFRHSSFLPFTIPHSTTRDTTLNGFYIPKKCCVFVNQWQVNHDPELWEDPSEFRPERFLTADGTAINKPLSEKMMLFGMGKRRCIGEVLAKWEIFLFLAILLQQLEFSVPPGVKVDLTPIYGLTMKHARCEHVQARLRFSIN
Sequence of Cytochrome P450 2D6 (Homo sapiens) (P10635 whole entry, looked up): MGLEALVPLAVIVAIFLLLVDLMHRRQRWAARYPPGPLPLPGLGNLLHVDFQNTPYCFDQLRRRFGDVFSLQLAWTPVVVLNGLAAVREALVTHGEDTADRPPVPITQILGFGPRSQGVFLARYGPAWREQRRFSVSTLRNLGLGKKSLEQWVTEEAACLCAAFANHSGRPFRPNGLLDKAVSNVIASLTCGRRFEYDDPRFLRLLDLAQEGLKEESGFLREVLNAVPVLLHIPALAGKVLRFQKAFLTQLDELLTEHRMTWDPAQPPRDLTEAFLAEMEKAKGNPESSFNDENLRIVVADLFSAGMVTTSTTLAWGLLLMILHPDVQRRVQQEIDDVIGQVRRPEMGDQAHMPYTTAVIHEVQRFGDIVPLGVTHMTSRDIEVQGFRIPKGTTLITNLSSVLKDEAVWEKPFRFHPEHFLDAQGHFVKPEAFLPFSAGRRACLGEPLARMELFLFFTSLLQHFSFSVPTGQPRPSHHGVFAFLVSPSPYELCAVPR
Sequence of Lysosomal acid glucosylceramidase (Homo sapiens) (P04062 whole entry, looked up): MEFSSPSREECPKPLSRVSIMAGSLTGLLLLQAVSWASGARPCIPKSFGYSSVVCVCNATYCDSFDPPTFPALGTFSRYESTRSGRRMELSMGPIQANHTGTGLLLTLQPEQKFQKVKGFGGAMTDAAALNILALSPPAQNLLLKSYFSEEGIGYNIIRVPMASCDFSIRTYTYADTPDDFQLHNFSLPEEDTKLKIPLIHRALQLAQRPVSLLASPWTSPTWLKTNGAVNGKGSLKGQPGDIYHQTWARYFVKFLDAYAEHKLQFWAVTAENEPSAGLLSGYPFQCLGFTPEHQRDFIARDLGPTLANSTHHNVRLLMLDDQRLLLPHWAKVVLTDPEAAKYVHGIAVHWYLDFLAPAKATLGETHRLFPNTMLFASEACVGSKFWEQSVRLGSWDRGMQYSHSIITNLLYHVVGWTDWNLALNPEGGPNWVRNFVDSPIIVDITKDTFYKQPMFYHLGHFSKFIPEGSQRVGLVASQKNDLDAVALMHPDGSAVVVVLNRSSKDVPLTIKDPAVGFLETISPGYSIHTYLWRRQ
Sequence of Glucocorticoid receptor (Homo sapiens) (P04150 whole entry, looked up, the tested form may be a part): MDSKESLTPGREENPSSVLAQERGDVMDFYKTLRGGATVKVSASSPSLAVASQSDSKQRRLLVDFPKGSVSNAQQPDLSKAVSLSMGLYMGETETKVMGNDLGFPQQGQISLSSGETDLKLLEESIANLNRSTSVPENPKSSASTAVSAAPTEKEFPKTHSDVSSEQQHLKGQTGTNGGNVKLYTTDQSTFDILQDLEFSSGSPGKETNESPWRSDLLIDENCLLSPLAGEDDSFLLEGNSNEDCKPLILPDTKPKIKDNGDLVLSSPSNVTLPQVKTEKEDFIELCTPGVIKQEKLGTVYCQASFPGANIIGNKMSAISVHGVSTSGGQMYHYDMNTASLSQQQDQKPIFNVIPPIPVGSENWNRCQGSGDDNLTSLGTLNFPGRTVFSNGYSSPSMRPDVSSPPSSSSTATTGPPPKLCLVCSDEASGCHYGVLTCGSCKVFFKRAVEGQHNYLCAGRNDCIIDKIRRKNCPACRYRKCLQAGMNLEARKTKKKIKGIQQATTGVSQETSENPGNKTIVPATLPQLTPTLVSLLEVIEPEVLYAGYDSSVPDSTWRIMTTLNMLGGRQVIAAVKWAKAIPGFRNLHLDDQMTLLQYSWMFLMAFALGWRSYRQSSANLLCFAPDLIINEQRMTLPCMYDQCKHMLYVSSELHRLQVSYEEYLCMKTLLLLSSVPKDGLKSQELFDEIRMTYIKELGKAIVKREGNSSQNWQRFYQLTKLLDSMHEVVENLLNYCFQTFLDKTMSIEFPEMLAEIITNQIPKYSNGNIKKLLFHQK
Sequence of Cytochrome P450 3A4 (Homo sapiens) (P08684 whole entry, looked up): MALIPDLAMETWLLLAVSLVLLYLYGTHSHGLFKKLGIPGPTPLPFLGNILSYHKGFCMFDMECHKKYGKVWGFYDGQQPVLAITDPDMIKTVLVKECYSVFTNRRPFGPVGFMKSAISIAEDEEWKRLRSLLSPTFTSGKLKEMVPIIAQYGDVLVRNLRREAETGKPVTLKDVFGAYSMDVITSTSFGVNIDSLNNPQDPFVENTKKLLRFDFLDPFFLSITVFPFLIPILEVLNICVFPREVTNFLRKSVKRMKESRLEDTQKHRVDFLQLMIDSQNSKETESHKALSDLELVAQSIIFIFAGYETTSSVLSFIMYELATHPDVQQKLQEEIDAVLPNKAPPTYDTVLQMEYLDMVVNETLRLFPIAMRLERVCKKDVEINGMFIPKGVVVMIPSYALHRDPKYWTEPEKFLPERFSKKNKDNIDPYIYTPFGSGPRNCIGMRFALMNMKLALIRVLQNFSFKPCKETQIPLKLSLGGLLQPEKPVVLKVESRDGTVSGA
Sequence of Cytochrome P450 2C19 (Homo sapiens) (P33261 whole entry, looked up): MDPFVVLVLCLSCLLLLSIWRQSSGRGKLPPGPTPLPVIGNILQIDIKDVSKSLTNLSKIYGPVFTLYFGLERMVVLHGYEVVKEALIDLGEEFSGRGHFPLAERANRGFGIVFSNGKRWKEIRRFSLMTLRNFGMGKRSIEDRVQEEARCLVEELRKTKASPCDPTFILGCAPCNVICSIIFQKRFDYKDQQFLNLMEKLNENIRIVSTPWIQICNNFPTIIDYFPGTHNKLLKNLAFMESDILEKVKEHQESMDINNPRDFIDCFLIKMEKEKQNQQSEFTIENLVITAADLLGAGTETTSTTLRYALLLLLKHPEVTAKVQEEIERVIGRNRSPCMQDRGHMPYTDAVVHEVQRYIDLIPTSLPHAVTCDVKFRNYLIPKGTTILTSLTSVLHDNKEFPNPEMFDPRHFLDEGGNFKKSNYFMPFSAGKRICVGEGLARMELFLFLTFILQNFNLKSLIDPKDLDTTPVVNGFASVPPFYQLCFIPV
Sequence of Cytochrome P450 2C9 (Homo sapiens) (P11712 whole entry, looked up): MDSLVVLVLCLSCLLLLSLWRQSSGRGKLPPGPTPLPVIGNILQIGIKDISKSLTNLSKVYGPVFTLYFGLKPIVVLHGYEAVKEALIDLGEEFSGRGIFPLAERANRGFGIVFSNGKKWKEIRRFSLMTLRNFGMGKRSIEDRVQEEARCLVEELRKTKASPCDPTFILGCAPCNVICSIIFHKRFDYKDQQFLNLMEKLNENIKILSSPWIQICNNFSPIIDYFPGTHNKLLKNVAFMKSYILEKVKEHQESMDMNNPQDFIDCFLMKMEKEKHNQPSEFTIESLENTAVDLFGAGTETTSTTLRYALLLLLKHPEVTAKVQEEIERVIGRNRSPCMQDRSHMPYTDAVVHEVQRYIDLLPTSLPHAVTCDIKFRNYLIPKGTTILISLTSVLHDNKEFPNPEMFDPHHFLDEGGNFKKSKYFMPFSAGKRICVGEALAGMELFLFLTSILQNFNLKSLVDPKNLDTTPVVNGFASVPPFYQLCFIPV

Compound	Potency [1]	activity change, negative = inhibition [2]	Potency [3]	activity, negative = inhibition [4]	Potency [5]	activity change, negative = inhibition [6]	outcome [7]	activity change, negative = inhibition [8]	Potency [9]	Potency [10]	Potency [11]	activity change, positive = activation [12]	Potency [13]	activation [14]	activity change, negative = inhibition [15]
C[C@@H]1CC[C@@H]2N(C1)C[C@H]1[C@@](O)([C@H](O)C[C@]3(O)[C@H]4CC[C@H]5[C@]6(O)O[C@]4(C[C@]13O)[C@@]5(C)CC[C@@H]6O)[C@@]2(C)O	> 11.4 µM	0.655%	inactive	-1.33%	> 9.22 µM	4.3% [at 11.4 µM]	inactive	–	–	–	–	–	–	–	–
CSCC[C@@H](N)P(C)(=O)O	> 11.4 µM	10.2%	inactive	13.5%	> 9.22 µM	0.585% [at 11.4 µM]	inactive	–	–	–	–	–	–	–	–
C[C@@]12CC[C@H]3[C@H](CCC4=CC(=O)CC[C@H]43)[C@H]1CC[C@H]2OC1(O)C(=O)c2ccccc2C1=O	> 11.4 µM	1.93%	–	-10.1%	> 9.22 µM	-3.36% [at 11.4 µM]	inactive	-18.3%	> 46 µM	–	–	–	–	–	–
CCCOC(=O)[C@@H]1[C@@H](C(=O)O)[C@H]2CC[C@@H]1O2	> 11.4 µM	5.41%	–	8.61%	> 9.22 µM	6.67% [at 11.4 µM]	inactive	-0.63%	> 46 µM	–	–	–	–	–	–
NCCSC(c1ccccc1)c1ccccc1	> 11.4 µM	6.46%	1.58 µM (active)	–	> 9.22 µM	1.83% [at 11.4 µM]	inactive	–	> 46 µM	794 nM (active)	1.26 µM (active)	–	–	–	–
c1cc(CCN2CCCCC2)ccn1	> 11.4 µM	1.53%	–	6.27%	> 9.22 µM	1.02% [at 11.4 µM]	inactive	7.13%	> 46 µM	–	–	-36% [at 11.4 µM]	–	–	–
N=C(N)SCc1ccc(Cl)c2ccccc12 (tested in a mixture with another compound)	> 11.4 µM	6.29% and 5.72%	251 nM (active) and 158 nM (active)	-8.84% and -10.7%	–	3.26% [at 11.4 µM] and 4.92% [at 11.4 µM]	inactive	–	–	3160 nM (active)	–	–	3.98 µM (active)	–	–
CN(C)[C@@H]1C(=O)C(C(N)=O)=C(O)[C@]2(O)C(=O)C3=C(O)c4c(O)cccc4[C@](C)(O)[C@H]3C[C@@H]12	> 11.4 µM	-8.78%	–	-10.5%	> 9.22 µM	-5.55% [at 11.4 µM]	inactive	15.2%	> 46 µM	–	–	–	–	–	–
CC1(C)CCC(C)(C)c2c1ccc(O)c2Cc1c(O)ccc2c1C(C)(C)CCC2(C)C	> 11.4 µM	-8.54%	5.01 µM (active)	0.741%	> 9.22 µM	-1.06% [at 11.4 µM]	inactive	–	–	–	–	–	–	–	–
C[C@@H]1[C@H]2C=C[C@@H]1[C@@H](c1c3ccc(=O)c(O)c-3oc3c(O)c(O)ccc13)[C@@H]2C(=O)O	> 11.4 µM	-14.3%	–	–	> 9.22 µM	–	inactive	3.07%	> 46 µM	–	–	–	–	–	–
CO[C@@H]([CH2][Hg])CN1C(=O)c2ccccc2S1(=O)=O.Cn1c(=O)c2nc[nH]c2n(C)c1=O	1.86 µM (active)	12.7%	–	6.13%	–	-0.0716% [at 11.4 µM]	inactive	-3.51%	–	inactive	–	–	–	–	–
CCSCC[C@H](N)C(=O)O	> 11.4 µM	4.84%	–	-0.0113%	> 9.22 µM	–	inactive	3.15%	> 46 µM	–	–	–	–	–	–
N[C@@H](CSC1c2ccccc2-c2ccccc21)C(=O)O	> 11.4 µM	0.63%	–	3%	> 9.22 µM	-0.997% [at 11.4 µM]	inactive	-6.99%	–	–	–	–	–	–	–
COc1cc2c(cc1OC)[C@@]13CCN4C=C5CCO[C@H]6CC(=O)N2[C@@H]1[C@@H]6[C@H]5C[C@H]43	> 11.4 µM	4.45%	–	2.38%	–	3.62% [at 11.4 µM]	inactive	16.4%	–	–	–	–	–	-4.7%	–
CC(=O)O[C@H]1CC[C@@]2(C)[C@@H](CC[C@H]3[C@H]2CC(=O)[C@]2(C)[C@@H]3C[C@@H](N3CC3)[C@H]2C(C)=O)C1	> 11.4 µM	4.13%	–	5.02%	> 9.22 µM	-0.773% [at 11.4 µM]	inactive	13.1%	–	–	inactive	–	–	5.69%	71.6% [at 11.4 µM]

From PubChem BioAssay (NCATS)
